# Results: article PMC7862700, “An all-to-all approach to the identification of sequence-specific readers for epigenetic DNA modifications on cytosine”
# Experiments:
# Experiment in all cases: DAPPL (digital affinity profiling via proximity ligation, sequencing); 10 mM Tris-HCl pH 7.5, 50 mM NaCl, 1 mM DTT, 4% glycerol, room temperature, 30 min; GST-TFs on glutathione beads, 16-mer random dsDNA library, 0.1% formaldehyde crosslink after washing; high values mean tight binding
# Conditions in all cases: protein: recombinant; tags: N-terminal GST; dsDNA, one strand shown
# [1] = biological target: T1, ERF (Homo sapiens, UniProt P50548 1-548)
# T1 sequence: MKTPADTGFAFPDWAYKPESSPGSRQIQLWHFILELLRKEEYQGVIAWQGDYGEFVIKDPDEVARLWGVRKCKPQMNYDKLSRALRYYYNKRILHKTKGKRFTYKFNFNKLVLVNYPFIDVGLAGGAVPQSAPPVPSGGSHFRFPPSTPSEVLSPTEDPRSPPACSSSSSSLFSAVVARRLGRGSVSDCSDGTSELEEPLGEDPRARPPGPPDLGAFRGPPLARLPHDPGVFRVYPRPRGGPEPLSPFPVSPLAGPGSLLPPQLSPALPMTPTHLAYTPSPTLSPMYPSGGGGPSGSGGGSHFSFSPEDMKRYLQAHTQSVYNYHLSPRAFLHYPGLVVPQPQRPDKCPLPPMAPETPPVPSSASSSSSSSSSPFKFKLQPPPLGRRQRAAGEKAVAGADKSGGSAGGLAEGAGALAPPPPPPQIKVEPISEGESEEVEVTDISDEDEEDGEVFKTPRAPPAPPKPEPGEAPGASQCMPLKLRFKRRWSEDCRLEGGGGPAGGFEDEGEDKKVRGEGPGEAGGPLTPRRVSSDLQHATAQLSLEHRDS
# Outline: (§1)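 Sequencing on an Illumina NextSeq500 followed washing, crosslinking with 0.1% formaldehyde, proximity ligation (BsaI/T4 ligase, 1 h, 37 °C) and PCR amplification of pools that had been incubated for 30 min at room temperature with 200 nmole of a random double-stranded 16-mer DNA library in Tris/NaCl/DTT/glycerol buffer. Each pool held DNA-barcoded human transcription factors, expressed in yeast as GST fusions and captured on glutathione beads, plus a tag-only sample. Binding signal is a hexamer's read frequency for a factor divided by its frequency in the tag-only sample.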
# [2] = biological target: T2, ETV3L (Homo sapiens, UniProt Q6ZN32 1-361)
# T2 sequence: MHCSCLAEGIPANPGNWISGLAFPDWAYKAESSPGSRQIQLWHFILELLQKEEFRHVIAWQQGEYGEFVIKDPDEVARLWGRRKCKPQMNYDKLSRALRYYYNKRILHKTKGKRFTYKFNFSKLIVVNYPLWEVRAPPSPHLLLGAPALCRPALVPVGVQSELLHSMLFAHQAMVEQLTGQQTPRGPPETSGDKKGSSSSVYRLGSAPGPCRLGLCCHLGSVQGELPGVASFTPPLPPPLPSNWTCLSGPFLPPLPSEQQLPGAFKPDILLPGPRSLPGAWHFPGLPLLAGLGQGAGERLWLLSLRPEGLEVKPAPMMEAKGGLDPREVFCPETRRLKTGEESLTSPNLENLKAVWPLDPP
# Outline: as §1
# [3] = biological target: T3, ETS2 (Homo sapiens, UniProt P15036 1-469)
# T3 sequence: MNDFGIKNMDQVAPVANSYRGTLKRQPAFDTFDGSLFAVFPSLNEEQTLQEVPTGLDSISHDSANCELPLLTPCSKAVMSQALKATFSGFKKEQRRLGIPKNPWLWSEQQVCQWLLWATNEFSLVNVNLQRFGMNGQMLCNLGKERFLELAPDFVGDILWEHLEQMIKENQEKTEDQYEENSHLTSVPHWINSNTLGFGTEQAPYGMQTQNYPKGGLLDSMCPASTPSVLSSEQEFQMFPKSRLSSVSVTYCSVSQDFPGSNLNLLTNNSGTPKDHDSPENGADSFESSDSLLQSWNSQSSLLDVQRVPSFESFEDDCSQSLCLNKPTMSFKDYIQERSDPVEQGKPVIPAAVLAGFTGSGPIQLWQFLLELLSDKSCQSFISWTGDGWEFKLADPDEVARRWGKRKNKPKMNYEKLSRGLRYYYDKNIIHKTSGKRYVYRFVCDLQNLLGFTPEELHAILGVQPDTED
# Outline: as §1
# [4] = biological target: T4, SPDEF (Homo sapiens, UniProt O95238 1-335)
# T4 sequence: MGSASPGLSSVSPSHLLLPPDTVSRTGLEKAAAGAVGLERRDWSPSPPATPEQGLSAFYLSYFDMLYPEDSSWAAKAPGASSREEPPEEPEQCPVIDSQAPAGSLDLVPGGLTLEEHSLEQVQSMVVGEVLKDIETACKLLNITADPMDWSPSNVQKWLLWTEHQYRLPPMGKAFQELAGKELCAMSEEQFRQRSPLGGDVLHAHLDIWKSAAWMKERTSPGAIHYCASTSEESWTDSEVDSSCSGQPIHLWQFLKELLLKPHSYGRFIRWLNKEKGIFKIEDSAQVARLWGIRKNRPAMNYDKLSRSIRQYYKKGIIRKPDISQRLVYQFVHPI
# Outline: as §1
# [5] = biological target: T5, ETV7 (Homo sapiens, UniProt Q9Y603 1-341)
# T5 sequence: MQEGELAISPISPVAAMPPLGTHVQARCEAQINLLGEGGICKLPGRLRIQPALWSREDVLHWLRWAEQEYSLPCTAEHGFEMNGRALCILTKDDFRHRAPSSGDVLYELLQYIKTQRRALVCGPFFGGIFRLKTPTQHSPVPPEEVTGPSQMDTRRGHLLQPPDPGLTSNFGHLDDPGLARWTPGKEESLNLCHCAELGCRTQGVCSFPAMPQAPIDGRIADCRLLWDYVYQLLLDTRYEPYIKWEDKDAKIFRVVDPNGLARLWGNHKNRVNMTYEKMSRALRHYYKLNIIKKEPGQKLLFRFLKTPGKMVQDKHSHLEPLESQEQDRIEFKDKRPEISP
# Outline: as §1
# [6] = biological target: T6, ELF5 (Homo sapiens, UniProt Q9UKW6-2 1-255)
# T6 sequence: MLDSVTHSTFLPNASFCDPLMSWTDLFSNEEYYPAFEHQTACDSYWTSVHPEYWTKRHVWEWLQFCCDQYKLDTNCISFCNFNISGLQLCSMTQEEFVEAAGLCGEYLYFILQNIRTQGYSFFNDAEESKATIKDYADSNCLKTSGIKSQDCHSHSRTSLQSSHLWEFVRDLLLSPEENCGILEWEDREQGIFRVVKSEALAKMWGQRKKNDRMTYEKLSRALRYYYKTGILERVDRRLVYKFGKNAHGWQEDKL
# Outline: as §1
# [7] = biological target: T7, ETV3 (Homo sapiens, UniProt P41162-2 1-143)
# T7 sequence: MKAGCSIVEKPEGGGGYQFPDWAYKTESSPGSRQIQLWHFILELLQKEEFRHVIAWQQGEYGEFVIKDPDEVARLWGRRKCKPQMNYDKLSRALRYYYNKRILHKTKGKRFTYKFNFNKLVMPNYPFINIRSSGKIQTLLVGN
# Outline: as §1
# [8] = biological target: ETV6 (Homo sapiens, UniProt P41212 1-452)
# Chain of ETV6 (P41212 whole entry): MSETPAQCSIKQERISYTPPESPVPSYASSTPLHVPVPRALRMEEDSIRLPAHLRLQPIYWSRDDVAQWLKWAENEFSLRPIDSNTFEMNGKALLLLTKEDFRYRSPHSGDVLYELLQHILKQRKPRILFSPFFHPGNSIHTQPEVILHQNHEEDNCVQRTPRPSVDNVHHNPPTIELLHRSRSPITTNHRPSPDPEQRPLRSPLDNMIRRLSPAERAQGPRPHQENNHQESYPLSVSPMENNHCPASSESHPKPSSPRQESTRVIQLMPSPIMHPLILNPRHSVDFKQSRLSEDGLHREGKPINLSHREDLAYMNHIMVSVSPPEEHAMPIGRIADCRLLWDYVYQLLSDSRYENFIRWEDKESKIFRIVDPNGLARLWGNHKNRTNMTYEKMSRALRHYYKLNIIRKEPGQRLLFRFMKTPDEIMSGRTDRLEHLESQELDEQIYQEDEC
# Outline: as §1
Sequence,binding signal [1],binding signal [2],binding signal [3],binding signal [4],binding signal [5],binding signal [6],binding signal [7],binding signal [8]
CAAAAT,"1.33 fold enrichment (6-mer frequency, TF over GST control)","1.19 fold enrichment (6-mer frequency, TF over GST control)","1.2 fold enrichment (6-mer frequency, TF over GST control)","1.1 fold enrichment (6-mer frequency, TF over GST control)","1.28 fold enrichment (6-mer frequency, TF over GST control)","1.13 fold enrichment (6-mer frequency, TF over GST control)","1.12 fold enrichment (6-mer frequency, TF over GST control)","1.26 fold enrichment (6-mer frequency, TF over GST control)"
CTGCGC,"1.34 fold enrichment (6-mer frequency, TF over GST control)","1.33 fold enrichment (6-mer frequency, TF over GST control)","1.46 fold enrichment (6-mer frequency, TF over GST control)","1.12 fold enrichment (6-mer frequency, TF over GST control)","1.23 fold enrichment (6-mer frequency, TF over GST control)","1.26 fold enrichment (6-mer frequency, TF over GST control)","1.32 fold enrichment (6-mer frequency, TF over GST control)","1.27 fold enrichment (6-mer frequency, TF over GST control)"
ACTCTC,"1.42 fold enrichment (6-mer frequency, TF over GST control)","1.49 fold enrichment (6-mer frequency, TF over GST control)","1.48 fold enrichment (6-mer frequency, TF over GST control)","1.45 fold enrichment (6-mer frequency, TF over GST control)","1.27 fold enrichment (6-mer frequency, TF over GST control)","1.37 fold enrichment (6-mer frequency, TF over GST control)","1.5 fold enrichment (6-mer frequency, TF over GST control)","1.33 fold enrichment (6-mer frequency, TF over GST control)"
GTTTTT,"1.07 fold enrichment (6-mer frequency, TF over GST control)","1.3 fold enrichment (6-mer frequency, TF over GST control)","1.25 fold enrichment (6-mer frequency, TF over GST control)","1.23 fold enrichment (6-mer frequency, TF over GST control)","1.2 fold enrichment (6-mer frequency, TF over GST control)","1.36 fold enrichment (6-mer frequency, TF over GST control)","1.34 fold enrichment (6-mer frequency, TF over GST control)","1.21 fold enrichment (6-mer frequency, TF over GST control)"
ACGTTC,"1.28 fold enrichment (6-mer frequency, TF over GST control)","1.42 fold enrichment (6-mer frequency, TF over GST control)","1.3 fold enrichment (6-mer frequency, TF over GST control)","1.21 fold enrichment (6-mer frequency, TF over GST control)","1.42 fold enrichment (6-mer frequency, TF over GST control)","1.42 fold enrichment (6-mer frequency, TF over GST control)","1.18 fold enrichment (6-mer frequency, TF over GST control)","1.36 fold enrichment (6-mer frequency, TF over GST control)"
CTTATC,"1.12 fold enrichment (6-mer frequency, TF over GST control)","1.22 fold enrichment (6-mer frequency, TF over GST control)","1.12 fold enrichment (6-mer frequency, TF over GST control)","1.23 fold enrichment (6-mer frequency, TF over GST control)","1.1 fold enrichment (6-mer frequency, TF over GST control)","1.17 fold enrichment (6-mer frequency, TF over GST control)","1.15 fold enrichment (6-mer frequency, TF over GST control)","1.1 fold enrichment (6-mer frequency, TF over GST control)"
